Inconclusive results are not listed. Activity calls are given as the source filed them. Unless noted, calls come from the whole dose curve; as a rule, active = well fitted curve in the direction sought with a large enough effect in the repeat runs; inconclusive = weak or mixed curves; inactive = no such curve, though single readings can be large; an effect the other way counts as inactive or inconclusive.
How the values were obtained:
[1] = qHTS assay to identify small molecule antagonists of the progesterone receptor (PR) signaling pathway - cell viability counter screen (AID 1346798); note: series mostly up to about 92 µM; nearly all actives have a fitted effect of over 50% in size
Procedure, shortened: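 CellTiter-Glo luminescence; PR-UAS-bla HEK293T, 3,000 cells/well; compound + R5020, 16 hr, 37C/5% CO2; 30 min RT before read.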

[2] = qHTS assay to identify small molecule agonists of the progesterone receptor (PR) signaling pathway - cell viability counter screen (AID 1346799; calls by dose curve; note: nearly all actives have a fitted effect of over 45% in size)
Procedure, shortened: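 In parallel with the beta-lactamase readout, cytotoxicity toward PR-UAS-bla HEK293T cells was measured by CellTiter-Glo luminescence following 16 hr compound incubation in 2% charcoal-stripped FBS medium.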

[3] = qHTS assay to identify small molecule antagonists of the TGF-beta/Smad signaling pathway - cell viability counter screen (AID 1346824); note: nearly all actives have a fitted effect of over 50% in size
Procedure, shortened: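 SBE-bla HEK 293T cells, incubated overnight, then compound plus 0.25 ng/mL TGF-beta1 (stock added) for 5 hr at 37 C. Viability was read in the same wells by CellTiter-Glo luminescence after 30 min at room temperature.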

[4] = qHTS assay to identify small molecule agonists of the TGF-beta/Smad signaling pathway - cell viability counter screen (AID 1346829); note: top concentration of the series differs between compounds; nearly all actives have a fitted effect of over 45% in size
Procedure, shortened: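 Same-well cytotoxicity: CellTiter-Glo added after the 2 hr room-temperature beta-lactamase substrate step, luminescence measured 30 min later; cells had 5 hr of compound at 37 C.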

[5] = qHTS assay to identify small molecule agonists of the TGF-beta/Smad signaling pathway (AID 1346859; active = well fitted activation curve with a large enough effect in the signal ratio in the repeat runs, not every such curve was filed as active; the % refers to the signal ratio; note: series mostly up to about 77 µM)
Procedure, shortened: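 After overnight seeding, SBE-bla HEK 293T cells are dosed with compounds in DMSO and kept 5 hr at 37 C, 5% CO2. LiveBLAzer-type FRET substrate is then applied for 2 hr at room temperature.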

[6] = molecular target: Thyrotropin-releasing hormone receptor (Homo sapiens) (UniProt P34981); assay: qHTS assay to identify small molecule antagonists of the thyrotropin-releasing hormone receptor (TRHR) signaling pathway (AID 1346877; active = well fitted inhibition curve with a large enough effect in the repeat runs, not every such curve was filed as active; note: series mostly up to about 51 µM)
Sequence of Thyrotropin-releasing hormone receptor (Homo sapiens) (P34981 whole entry, looked up): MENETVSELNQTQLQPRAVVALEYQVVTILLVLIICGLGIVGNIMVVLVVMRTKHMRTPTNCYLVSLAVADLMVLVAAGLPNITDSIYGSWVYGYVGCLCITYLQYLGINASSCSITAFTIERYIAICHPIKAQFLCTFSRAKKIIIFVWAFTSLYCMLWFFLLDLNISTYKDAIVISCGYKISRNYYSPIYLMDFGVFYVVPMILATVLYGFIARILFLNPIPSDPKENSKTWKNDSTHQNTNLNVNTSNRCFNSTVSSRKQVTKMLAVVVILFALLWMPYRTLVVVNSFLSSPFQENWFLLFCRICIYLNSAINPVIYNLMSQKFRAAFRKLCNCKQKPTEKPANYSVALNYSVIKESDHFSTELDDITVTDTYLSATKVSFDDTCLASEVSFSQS
Procedure, shortened: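 Screening used HEK293 cells engineered with TRHR, with a brief 5 min room-temperature compound exposure preceding addition of TRH to 1 nM. The read-out was kinetic calcium-dye fluorescence, concentration-response from 15 doses in triplicate.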

[7] = molecular target: Thyrotropin-releasing hormone receptor (Homo sapiens) (UniProt P34981); assay: qHTS assay to identify small molecule agonists of the thyrotropin-releasing hormone receptor (TRHR) signaling pathway (AID 1346891; calls by dose curve;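 note: HEK293 cells expressing TRHR with calcium dye readout; series mostly up to about 58 µM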)
Procedure, shortened: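 Compounds were tested as agonists at 15 concentrations, in triplicate, on TRHR-Hek293 cells; calcium-sensitive dye fluorescence was recorded for 3 min following addition.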

[8] = Human pregnane X receptor (PXR) small molecule agonists, qHTS cell viability counter screen (AID 1346977); note: nearly all actives have a fitted effect of over 50% in size
Procedure, shortened: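 Viability counter screen: CellTiter-Fluor signal in PXR-Luc HepG2 cells, 24hr compound exposure, 37C, 5% CO2.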

[9] = Caspase-3/7 induction in HepG2 cells by small molecules, qHTS assay (AID 1346978); note: nearly all actives have a fitted effect of over 15% in size
Procedure, shortened: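 Wild-type HepG2 cells, 2,000/well, settled 5 hr at 37 C and 5% CO2, then compound-treated for 17 hr; caspase-3/7 activity read by luminescent Caspase-Glo 3/7 after 30 min at room temperature.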

[10] = Caspase-3/7 induction in CHO-K1 cells by small molecules, qHTS cell viability counter screen (AID 1346979); note: nearly all actives have a fitted effect of over 35% in size
Procedure, shortened: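 Viability readout by fluorescence (CellTiter-Fluor) on wild-type CHO-K1 cells exposed for 16hr at 37C and 5% CO2 to compounds delivered in DMSO; reagent incubated 1hr before reading.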

Measured: Potency

O=S(=O)(c1ccc(O)cc1)c1ccc(O)cc1
inactive: all assays above

C#CCN(C)[C@H](C)Cc1ccccc1
inactive: all assays above

O=c1[nH]c(=O)[nH]c(=O)[nH]1
not listed: [9]
inactive: all other assays above

Cc1cc(Cl)ccc1O
inactive: all assays above

CC(C#N)CCC#N (stereo not drawn)
inactive: all assays above

O=[N+]([O-])c1ccccc1
inactive: all assays above

CCN(CC)CCO
not listed: [9]
inactive: all other assays above

Nc1ccc(Cc2ccc(N)cc2)cc1
inactive: all assays above

Oc1ccccc1Cl
inactive: all assays above

CCNc1nc(NC(C)C)nc(SC)n1
inactive: all assays above

BrCCBr
inactive: all assays above

CN(C)[C@@H]1C(=O)C(C(N)=O)=C(O)[C@@]2(O)C(=O)C3=C(O)c4c(O)cccc4[C@@](C)(O)[C@H]3C[C@@H]12
inactive: all assays above

NCC(O)c1ccc(O)cc1 (stereo not drawn)
not listed: [9]
inactive: all other assays above

O=NN1CCCCCCC1
inactive: all assays above

COC(=O)NC(=S)Nc1ccccc1NC(=S)NC(=O)OC
not listed: [9]
inactive: all other assays above

CCOC(=O)c1ccccc1C(=O)OCC
not listed: [9]
inactive: all other assays above

CC(C)C#N
inactive: all assays above

CCCN(CCC)c1c([N+](=O)[O-])cc(C(F)(F)F)cc1[N+](=O)[O-]
inactive: all assays above

CCC[CH2][Sn]([Cl])([Cl])[Cl]
inactive: all assays above

CC(C)C1(C)N=C(c2nc3ccccc3cc2C(=O)O)NC1=O (stereo not drawn)
inactive: all assays above

ClCCBr
inactive: all assays above

Clc1ccccc1Cl
not listed: [9]
inactive: all other assays above

c1cc2c3c(cccc3c1)CC2
inactive: all assays above

CC(NC(C)(C)C)C(=O)c1cccc(Cl)c1 (stereo not drawn)
not listed: [9]
inactive: all other assays above

From PubChem BioAssay (Tox21)
